hgDAF12 agonist: H. glycines DAF-12 receptor agonists, primary screen, cell-based, luminescence, HEK293, GAL4 fusion, UAS-luciferase; Nuclear hormone receptor DAF-12 (Heterodera glycines), GAL4 fusion; HEK293 GAL4-hgDAF12 UAS-luciferase reporter, agonist luminescence; normalized to butyrate control; activation, % at 6.8 µM; 370,000 compounds, 1.8% hits; AID 687014, 2013;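 active = activation above a cutoff set at the mean of all screened compounds plus 3 SD, cut at about 10% in these data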
DAX1 inh-1: DAX1 (NR0B1) inhibitors on StAR promoter, primary screen, cell-based, luminescence, SF-1 (NR5A1), full-length DAX-1. 370,000 compounds, 1.1% hits. inhibition, % at 6.8 µM. AID 652010, 2013. HEK293T StAR-luciferase reporter, SF-1/DAX-1 repression relief;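 active = inhibition above the mean over all tested compounds plus 3 SD, cut at about 3.6% in these data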;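 note: higher inhibition means more luminescence from relief of DAX-1 repression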
hcDAF-12 act: H. contortus DAF-12 nuclear receptor activators, primary screen, cell-based, luminescence, HEK293, lit1-tk-luc reporter; HEK293 hcDAF-12 lit1-tk-luc reporter; 0% DMSO, 100% Δ7-dafachronic acid; 370,000 compounds, 1.4% hits; AID 652067, 2013; activation, % at 6.8 µM;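 active = activation above the mean of all tested compounds plus 3 SD, cut at about 5.5% in these data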
ssDAF-12 act: S. stercoralis DAF-12 nuclear receptor activators, primary screen, cell-based, luminescence, HEK293, GRIP1 co-expression, lit1-tk-luc. Nuclear hormone receptor DAF-12 (Strongyloides stercoralis). HEK293 ssDAF-12/GRIP1 lit1-tk-luc reporter; % of 3 µM dafachronic acid response. activation, % at 6.8 µM. 370,000 compounds, 1% hits. AID 652126, 2013;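 active = activation above the mean over all tested compounds plus 3 SD, cut at about 0.9% in these data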
DAX1 inh-2: DAX1 (NR0B1) inhibitors, primary screen, cell-based, HEK293, Gal4-DAX1, luciferase luminescence; Nuclear receptor subfamily 0 group B member 1 (Homo sapiens), P51843; HEK293 Gal4-DAX1 luciferase reporter; inhibition, % at 6.75 µM; 340,000 compounds, 0.99% hits; AID 504766, 2011;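 active = inhibition above the mean over all tested compounds plus 3 SD, cut at about 4.2% in these data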;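 note: inhibition shows as a rise in luminescence from relieved DAX1 repression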
Target sequence (P51843 207-470 limits assumed): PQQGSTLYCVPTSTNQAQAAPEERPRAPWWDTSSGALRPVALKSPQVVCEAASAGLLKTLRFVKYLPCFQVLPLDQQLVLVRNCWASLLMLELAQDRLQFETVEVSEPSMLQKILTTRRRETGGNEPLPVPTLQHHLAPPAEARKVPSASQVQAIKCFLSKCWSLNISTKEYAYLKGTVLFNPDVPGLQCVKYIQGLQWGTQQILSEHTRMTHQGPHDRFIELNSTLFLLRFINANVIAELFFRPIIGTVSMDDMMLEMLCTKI
DAX1 conf: DAX1 (NR0B1) inhibitors relieving SF-1 repression, confirmation, cell-based, luminescence, HEK293T, full-length DAX-1, SF-1 activated StAR promoter | AID 652134, 2013 | 2,400 compounds, 87% hits | inhibition, % at 6.8 µM | HEK293T StAR-promoter luciferase reporter, SF-1/DAX-1 repression | shares compounds with DAX1 inh-1;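 active = inhibition above the average of every tested compound plus 3 SD, cut at about 3.8% in these data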
SF1 mutant ctr: StAR reporter signal changes without DAX1, counter-screen for DAX1 inhibitor project, cell-based, luminescence, AF-2 mutant SF-1, transactivation; shares compounds with DAX1 inh-1; HEK293 StAR-luciferase, SF-1 AF2 mutant; inhibition, % at 6.8 µM; 2,400 compounds, 78% hits;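 active = inhibition above the mean of all tested compounds plus 3 SD, cut at about 3% in these data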
Of the large screens only hits and unclear results are named; the others gave an inactive call (follow-up assays come after a bar, where shown). In the library only some 4.1% were active in any assay of this set; here they are far more common.

Cc1ccc(C)c(NC(=O)C(OC(=O)c2cnc(C)cn2)c2ccccc2)c1 (stereo unspecified)	none
CC[C@@H](C)[C@H](C(CC(=O)N1CCCC1[C@@H](OC)[C@H](C)C(=O)N[C@H](Cc1ccccc1)c1nccs1)OC)N(C)C(=O)[C@H](NC(=O)[C@@H](C(C)C)N(C)C)C(C)C (stereo partly specified)	DAX1 inh-1 7.7 | DAX1 conf 29.8 | SF1 mutant ctr inactive
CN1CCN(C(=O)C2=C[C@H](c3csc4ccccc34)C[C@H](OCCCCO)O2)CC1	none
OC(C[n+]1ccccc1)c1ccccc1 (stereo unspecified)	none
COc1ccc2c(c1)C1=NN(/C(C)=C/C(C)=O)C(c3cccc(F)c3)C1CC2 (stereo unspecified)	none
CCC(=O)N1CCN=C1SCc1ccccc1Cl	none
Cc1cccc(C(=O)Nc2nnc(SCC(=O)NCc3ccco3)s2)c1	DAX1 inh-1 5.6 | DAX1 conf inactive | SF1 mutant ctr inactive
CCCc1ccc2oc(C(=O)NCc3nnc(C)o3)c(C)c2c1	hgDAF12 agonist 11.7, DAX1 inh-1 5.1, hcDAF-12 act 6.2 | DAX1 conf 7.3 | SF1 mutant ctr 5.1
Cc1ccc(C(=O)CSc2nnc(N)s2)c(C)c1	hgDAF12 agonist 12.9, DAX1 inh-1 7.8, ssDAF-12 act 1.0 | DAX1 conf 8.9 | SF1 mutant ctr 5.4
CC(=O)c1cccc(-c2ccnc3c2CC(C(=O)NCc2ccccc2)O3)c1 (stereo unspecified)	DAX1 inh-1 4.8 (no result: DAX1 inh-2) | DAX1 conf 12.2 | SF1 mutant ctr inactive
CC(C)(C)C(=O)NNC(=O)c1cc2sccc2s1	none
CC(=O)Nc1ccc(C(=O)NCC2(N3CCCCC3)CCCCC2)cc1	DAX1 inh-1 4.6 | DAX1 conf 5.3 | SF1 mutant ctr 3.0
O=C(Nc1ccccc1C(F)(F)F)OCCCN1CCC2(CCC(c3ccccc3)CC2)C1=O (stereo unspecified)	none (no result: DAX1 inh-2)
COc1ccc(NC(=O)c2cn(-c3ccccc3)nc2-c2cc3ccccc3o2)cc1	none
Cc1ccc(CNC(=O)/C=C/c2cccs2)cc1	none
CN1CCN(c2ccc(NC(=O)c3ccco3)cc2Cl)CC1	DAX1 inh-1 14.9, hcDAF-12 act 5.9 | DAX1 conf 11.9 | SF1 mutant ctr 5.2
Cc1ccc(C(=O)NC2CCc3ccccc3C2=O)cc1 (stereo unspecified)	hgDAF12 agonist 13.2, DAX1 inh-1 5.5 | DAX1 conf 4.6 | SF1 mutant ctr 3.3
O=C(NC(=S)Nc1ccc2nc[nH]c2c1)c1ccccc1	DAX1 inh-1 6.5 | DAX1 conf 5.9 | SF1 mutant ctr 3.1
O=C(COc1ccc(S(=O)(=O)NCc2ccccc2)cc1Cl)NCc1ccccn1	none
CCOc1ccc(NS(=O)(=O)c2ccc(C(=O)NCC3(N4CCCCC4)CCCCC3)cc2)cc1	DAX1 inh-1 4.5 | DAX1 conf 11 | SF1 mutant ctr 3.5
CC(=O)Nc1ccc(C(=O)NN2C(=O)NC3(CCCCC3)C2=O)cc1	none
O=c1oc2cc(O)ccc2cc1-c1nc2ccccc2o1	DAX1 inh-1 5.4 (no result: DAX1 inh-2) | DAX1 conf 6.4 | SF1 mutant ctr 3.3
Cc1ccc2nc(-c3cccc(Br)c3)c(Cc3ccccn3)n2c1	DAX1 inh-1 5.1, ssDAF-12 act 1.1 (no result: DAX1 inh-2) | DAX1 conf 7.8 | SF1 mutant ctr 5.0
CCN(CC)CCCn1c2c(c(SCC(=O)N3CCCc4ccccc43)nc1=O)CCC2	DAX1 inh-1 8.0 | DAX1 conf inactive | SF1 mutant ctr inactive
CCCN1CCC(NC(=S)Nc2ccc([N+](=O)[O-])cc2)CC1	none
O=C(Nc1ccccc1F)c1ccc(C(=O)c2ccccc2)cc1	hgDAF12 agonist 12, DAX1 inh-1 4.7 | DAX1 conf 7.0 | SF1 mutant ctr 4.4
C=CCOC(=O)N1CCN(C(=O)c2ccc3c(c2)nc(C)n3C2CCCC2)CC1	none (no result: DAX1 inh-2)
CCCC(=O)N1CCC(C(=O)NC2CCCc3ccccc32)CC1 (stereo unspecified)	none (no result: DAX1 inh-2)
Cc1cc2oc(C(=O)Nc3nonc3C)c(C)c2cc1C	DAX1 inh-1 7.8 | DAX1 conf 13.4 | SF1 mutant ctr 7.2
O=C(NC1CCCCC1)C(=O)c1c[nH]c2ccccc12	DAX1 inh-1 6.5 | DAX1 conf 8.5 | SF1 mutant ctr 5.5
O=C(CCc1ccccc1)Nc1ccccc1	none
Cn1cccc1C(=O)NCC1COc2ccccc2O1 (stereo unspecified)	DAX1 inh-1 4.7 | DAX1 conf 5.1 | SF1 mutant ctr inactive
Cc1ccc(NC(=O)NCCN2C(=O)C3C4C=CC(C4)C3C2=O)cc1 (stereo unspecified)	DAX1 inh-1 5.1, hcDAF-12 act 6.5, DAX1 inh-2 5.8 | DAX1 conf 13.4 | SF1 mutant ctr 6.1
COC(=O)C1=C(C)N(Cc2cccc(C(F)(F)F)c2)C(=NCc2ccc(C(F)(F)F)cc2)NC1c1ccccc1 (stereo unspecified)	none (no result: DAX1 inh-2)
COc1cc(/C=N/n2cnnc2)ccc1OS(=O)(=O)c1ccccc1[N+](=O)[O-]	none
COCCNC[C@@]12CO[C@H](c3ccc(Cl)cc3)N1[C@@H](c1ccc(Cl)cc1)SC2	none (no result: DAX1 inh-1, DAX1 inh-2)
COc1ccc(C(=O)Oc2ccc(/C=N/Nc3ccc(Cl)c(C(=O)O)c3)cc2OC)cc1	none
Cc1cc(C(=O)COC(=O)c2ccc(O)cc2O)c(C)n1C(C)C	hgDAF12 agonist 12.3, DAX1 inh-1 7.3 | DAX1 conf 9.8 | SF1 mutant ctr 5.0
O=C(Nc1ccc([N+](=O)[O-])cc1Cl)c1cc(Cl)ccc1O	hgDAF12 agonist 12, DAX1 inh-1 6.7 | DAX1 conf inactive | SF1 mutant ctr inactive
COC(=O)C1=C(C)N(Cc2ccccc2C(F)(F)F)C(=NCc2ccccc2)NC1c1cccc(F)c1 (stereo unspecified)	none (no result: DAX1 inh-2)
CCc1ccc2oc(C(=O)Nc3nonc3C)c(C)c2c1	hgDAF12 agonist 10.8, DAX1 inh-1 12.0 | DAX1 conf 7.8 | SF1 mutant ctr 3.6
Clc1ccc(-c2nc3ccccn3c2CN2CCOCC2)cc1	none
O=C(NC(=O)c1ccccc1)Nc1ccc(Cl)cn1	DAX1 inh-1 7.9 | DAX1 conf 14.2 | SF1 mutant ctr 7.3
O=C(N/N=C/c1cc([N+](=O)[O-])ccc1O)c1ccc2c(c1)OCCO2	none
CCOc1ccc(-c2cc(C(=O)Nc3ccc(F)cc3)[nH]n2)c(C)c1	hgDAF12 agonist 12.4, DAX1 inh-1 7.4 (no result: DAX1 inh-2) | DAX1 conf 10.2 | SF1 mutant ctr 6.7
